Laboratory results reported in the supplement of paper PMC11732987, “Enantioselective OTUD7B fragment discovery through chemoproteomics screening and high-throughput optimisation” (Communications Chemistry, 2025).

Columns and labels:
Assay in all cases: log2 ratio of Biotin-Ahx-Ub-VS probe labelling (fragment/DMSO); higher = less target engagement (more negative = stronger competition), active = hit call of the paper (q ≤ 0.05, log2 ratio ≤ -1)
Settings in all cases: compound concentration: 200 uM; treatment time: 3 h
USP19 = target: T1, USP19 (UniProt O94966)
T1 sequence (whole entry): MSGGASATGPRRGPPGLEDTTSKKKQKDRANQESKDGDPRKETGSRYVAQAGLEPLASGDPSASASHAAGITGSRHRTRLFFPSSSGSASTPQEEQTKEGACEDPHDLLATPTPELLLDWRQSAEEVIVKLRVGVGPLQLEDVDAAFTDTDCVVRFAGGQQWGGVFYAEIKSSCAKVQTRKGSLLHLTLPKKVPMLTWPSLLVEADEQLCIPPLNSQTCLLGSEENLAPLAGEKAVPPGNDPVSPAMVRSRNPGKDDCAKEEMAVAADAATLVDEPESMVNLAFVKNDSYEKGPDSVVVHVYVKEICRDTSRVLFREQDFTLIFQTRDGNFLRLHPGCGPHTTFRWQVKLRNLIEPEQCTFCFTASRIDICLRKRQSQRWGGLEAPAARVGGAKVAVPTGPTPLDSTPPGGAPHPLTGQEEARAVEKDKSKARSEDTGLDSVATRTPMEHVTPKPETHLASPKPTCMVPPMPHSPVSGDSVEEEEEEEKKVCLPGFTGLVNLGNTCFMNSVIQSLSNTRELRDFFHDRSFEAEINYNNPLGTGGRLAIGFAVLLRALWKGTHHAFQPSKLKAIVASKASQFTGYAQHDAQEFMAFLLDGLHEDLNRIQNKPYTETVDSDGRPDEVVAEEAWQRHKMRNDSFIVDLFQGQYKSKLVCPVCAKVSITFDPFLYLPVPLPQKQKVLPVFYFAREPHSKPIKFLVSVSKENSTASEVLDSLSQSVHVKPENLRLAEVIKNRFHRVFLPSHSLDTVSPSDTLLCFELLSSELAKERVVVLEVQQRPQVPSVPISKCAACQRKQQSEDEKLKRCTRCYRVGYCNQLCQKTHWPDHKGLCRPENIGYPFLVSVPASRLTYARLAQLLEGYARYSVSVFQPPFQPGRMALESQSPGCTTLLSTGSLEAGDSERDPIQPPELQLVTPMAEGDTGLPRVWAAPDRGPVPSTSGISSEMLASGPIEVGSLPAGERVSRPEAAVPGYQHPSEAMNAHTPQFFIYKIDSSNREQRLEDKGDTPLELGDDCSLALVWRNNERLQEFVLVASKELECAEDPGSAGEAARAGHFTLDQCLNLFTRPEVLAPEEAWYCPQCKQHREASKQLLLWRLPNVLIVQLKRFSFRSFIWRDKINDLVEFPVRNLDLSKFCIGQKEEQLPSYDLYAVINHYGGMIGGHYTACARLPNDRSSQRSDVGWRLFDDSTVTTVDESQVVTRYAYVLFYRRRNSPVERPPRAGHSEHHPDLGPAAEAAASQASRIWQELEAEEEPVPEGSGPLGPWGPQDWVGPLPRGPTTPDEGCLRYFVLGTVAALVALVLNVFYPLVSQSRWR
In short: (§1)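 Triplicate samples of HEK293T lysate, 495 µg each, received fragment at 200 µM or vehicle for 3 h, followed by Biotin-Ahx-Ub-VS (0.5 µM final) for 1 h. After NeutrAvidin enrichment of labelled DUBs and LysC/trypsin digestion, peptides were run by diaPASEF LC-MS/MS. The values are average log2 fragment/vehicle ratios from global-median-normalised Spectronaut label-free quantities, tested by unpaired t-test on proteins having ≥2 unique peptides.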

USP24 = USP24 (UniProt Q9UPU5)
Sequence of USP24 (Q9UPU5 whole entry): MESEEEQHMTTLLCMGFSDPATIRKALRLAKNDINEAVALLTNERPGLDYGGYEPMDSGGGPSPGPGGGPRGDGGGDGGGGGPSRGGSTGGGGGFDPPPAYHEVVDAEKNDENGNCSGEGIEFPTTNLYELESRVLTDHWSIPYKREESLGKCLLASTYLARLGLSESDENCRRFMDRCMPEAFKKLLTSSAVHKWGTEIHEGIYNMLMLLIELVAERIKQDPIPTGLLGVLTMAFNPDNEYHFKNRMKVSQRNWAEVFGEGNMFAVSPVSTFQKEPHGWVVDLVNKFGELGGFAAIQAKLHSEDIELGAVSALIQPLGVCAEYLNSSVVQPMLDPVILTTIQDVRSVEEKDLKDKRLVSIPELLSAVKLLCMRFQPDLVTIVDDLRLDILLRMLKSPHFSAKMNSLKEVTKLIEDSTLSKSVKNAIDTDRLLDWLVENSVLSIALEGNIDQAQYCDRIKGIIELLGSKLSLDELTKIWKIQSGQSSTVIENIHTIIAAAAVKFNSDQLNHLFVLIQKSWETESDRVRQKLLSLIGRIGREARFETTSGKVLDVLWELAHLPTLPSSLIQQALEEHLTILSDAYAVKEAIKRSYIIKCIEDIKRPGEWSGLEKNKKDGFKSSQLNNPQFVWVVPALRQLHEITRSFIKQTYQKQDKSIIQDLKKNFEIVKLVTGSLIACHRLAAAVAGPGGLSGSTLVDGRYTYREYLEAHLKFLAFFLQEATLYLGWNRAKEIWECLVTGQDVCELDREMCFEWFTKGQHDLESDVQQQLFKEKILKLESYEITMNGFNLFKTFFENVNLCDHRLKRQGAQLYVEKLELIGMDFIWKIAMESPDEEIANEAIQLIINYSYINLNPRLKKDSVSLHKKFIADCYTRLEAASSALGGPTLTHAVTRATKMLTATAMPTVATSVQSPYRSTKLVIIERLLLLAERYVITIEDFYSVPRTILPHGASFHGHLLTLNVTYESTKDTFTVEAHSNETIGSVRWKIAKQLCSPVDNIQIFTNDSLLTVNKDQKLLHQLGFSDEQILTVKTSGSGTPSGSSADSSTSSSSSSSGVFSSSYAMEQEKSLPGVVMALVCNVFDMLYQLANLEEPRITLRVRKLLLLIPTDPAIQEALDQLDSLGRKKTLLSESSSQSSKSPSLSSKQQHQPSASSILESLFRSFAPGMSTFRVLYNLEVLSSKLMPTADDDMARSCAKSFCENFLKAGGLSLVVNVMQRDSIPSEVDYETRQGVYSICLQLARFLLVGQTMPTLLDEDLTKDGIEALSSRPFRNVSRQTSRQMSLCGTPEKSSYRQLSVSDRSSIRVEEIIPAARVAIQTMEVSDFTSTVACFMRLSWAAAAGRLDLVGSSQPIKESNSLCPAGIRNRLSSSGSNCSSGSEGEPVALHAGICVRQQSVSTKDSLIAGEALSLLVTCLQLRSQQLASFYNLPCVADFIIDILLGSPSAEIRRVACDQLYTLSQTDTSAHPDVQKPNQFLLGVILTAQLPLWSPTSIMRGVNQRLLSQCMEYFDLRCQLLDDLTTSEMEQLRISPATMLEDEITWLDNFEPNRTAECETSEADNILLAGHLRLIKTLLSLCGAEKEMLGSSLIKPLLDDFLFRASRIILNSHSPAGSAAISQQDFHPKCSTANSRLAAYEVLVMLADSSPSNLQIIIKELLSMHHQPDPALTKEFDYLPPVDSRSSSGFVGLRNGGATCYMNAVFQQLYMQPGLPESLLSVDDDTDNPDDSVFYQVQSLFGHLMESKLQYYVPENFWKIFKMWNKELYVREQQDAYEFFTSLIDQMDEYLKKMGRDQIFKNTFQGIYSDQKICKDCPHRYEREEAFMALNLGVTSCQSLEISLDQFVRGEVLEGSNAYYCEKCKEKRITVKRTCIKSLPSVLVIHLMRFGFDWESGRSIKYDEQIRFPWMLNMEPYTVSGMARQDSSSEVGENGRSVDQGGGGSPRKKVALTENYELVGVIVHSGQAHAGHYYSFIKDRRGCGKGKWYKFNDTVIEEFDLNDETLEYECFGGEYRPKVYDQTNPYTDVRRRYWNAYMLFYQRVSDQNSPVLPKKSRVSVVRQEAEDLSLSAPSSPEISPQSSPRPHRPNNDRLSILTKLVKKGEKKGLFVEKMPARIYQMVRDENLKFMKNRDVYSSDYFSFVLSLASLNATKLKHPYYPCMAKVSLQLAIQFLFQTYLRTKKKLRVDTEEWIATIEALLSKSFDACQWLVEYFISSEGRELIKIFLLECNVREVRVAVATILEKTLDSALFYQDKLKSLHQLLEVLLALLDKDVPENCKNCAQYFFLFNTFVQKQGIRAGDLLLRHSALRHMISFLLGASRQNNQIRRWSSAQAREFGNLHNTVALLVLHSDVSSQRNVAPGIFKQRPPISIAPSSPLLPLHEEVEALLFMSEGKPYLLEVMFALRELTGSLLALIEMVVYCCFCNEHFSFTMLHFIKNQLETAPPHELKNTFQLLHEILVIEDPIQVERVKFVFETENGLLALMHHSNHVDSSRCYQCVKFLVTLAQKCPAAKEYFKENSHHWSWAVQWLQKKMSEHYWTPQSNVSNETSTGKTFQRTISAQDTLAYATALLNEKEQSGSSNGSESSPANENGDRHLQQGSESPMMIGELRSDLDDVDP
In short: as §1

USP25 = target: T2, USP25 (UniProt Q9UHP3)
T2 sequence (whole entry): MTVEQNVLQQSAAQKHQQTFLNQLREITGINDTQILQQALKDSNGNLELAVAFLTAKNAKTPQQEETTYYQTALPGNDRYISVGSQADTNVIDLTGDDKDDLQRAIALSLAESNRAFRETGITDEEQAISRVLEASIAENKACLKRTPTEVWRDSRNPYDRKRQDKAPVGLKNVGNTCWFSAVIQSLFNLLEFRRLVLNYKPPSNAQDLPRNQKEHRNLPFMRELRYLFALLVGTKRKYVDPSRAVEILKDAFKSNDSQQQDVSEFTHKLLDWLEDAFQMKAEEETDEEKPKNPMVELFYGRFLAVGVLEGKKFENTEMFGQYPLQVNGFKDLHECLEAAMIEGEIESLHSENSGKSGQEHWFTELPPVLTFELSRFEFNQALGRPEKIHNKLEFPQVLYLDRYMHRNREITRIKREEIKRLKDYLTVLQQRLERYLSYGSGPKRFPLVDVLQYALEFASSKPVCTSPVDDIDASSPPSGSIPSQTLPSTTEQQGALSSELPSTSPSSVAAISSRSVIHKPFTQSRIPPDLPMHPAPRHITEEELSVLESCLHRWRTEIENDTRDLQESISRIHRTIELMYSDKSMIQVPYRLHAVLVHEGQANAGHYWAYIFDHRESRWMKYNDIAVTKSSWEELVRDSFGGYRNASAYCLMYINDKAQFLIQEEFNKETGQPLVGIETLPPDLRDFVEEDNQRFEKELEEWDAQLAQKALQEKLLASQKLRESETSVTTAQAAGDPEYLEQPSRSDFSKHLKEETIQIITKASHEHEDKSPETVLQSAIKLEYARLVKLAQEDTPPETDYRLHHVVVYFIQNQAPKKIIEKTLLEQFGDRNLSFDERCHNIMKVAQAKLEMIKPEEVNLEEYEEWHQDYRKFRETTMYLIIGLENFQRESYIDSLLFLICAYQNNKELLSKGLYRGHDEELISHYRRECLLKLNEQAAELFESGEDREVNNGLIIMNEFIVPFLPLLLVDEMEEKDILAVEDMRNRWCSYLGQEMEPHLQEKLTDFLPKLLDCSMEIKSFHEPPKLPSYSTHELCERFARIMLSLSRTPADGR
In short: as §1

USP28 = target: T3, USP28 (UniProt Q96RU2)
T3 sequence (whole entry): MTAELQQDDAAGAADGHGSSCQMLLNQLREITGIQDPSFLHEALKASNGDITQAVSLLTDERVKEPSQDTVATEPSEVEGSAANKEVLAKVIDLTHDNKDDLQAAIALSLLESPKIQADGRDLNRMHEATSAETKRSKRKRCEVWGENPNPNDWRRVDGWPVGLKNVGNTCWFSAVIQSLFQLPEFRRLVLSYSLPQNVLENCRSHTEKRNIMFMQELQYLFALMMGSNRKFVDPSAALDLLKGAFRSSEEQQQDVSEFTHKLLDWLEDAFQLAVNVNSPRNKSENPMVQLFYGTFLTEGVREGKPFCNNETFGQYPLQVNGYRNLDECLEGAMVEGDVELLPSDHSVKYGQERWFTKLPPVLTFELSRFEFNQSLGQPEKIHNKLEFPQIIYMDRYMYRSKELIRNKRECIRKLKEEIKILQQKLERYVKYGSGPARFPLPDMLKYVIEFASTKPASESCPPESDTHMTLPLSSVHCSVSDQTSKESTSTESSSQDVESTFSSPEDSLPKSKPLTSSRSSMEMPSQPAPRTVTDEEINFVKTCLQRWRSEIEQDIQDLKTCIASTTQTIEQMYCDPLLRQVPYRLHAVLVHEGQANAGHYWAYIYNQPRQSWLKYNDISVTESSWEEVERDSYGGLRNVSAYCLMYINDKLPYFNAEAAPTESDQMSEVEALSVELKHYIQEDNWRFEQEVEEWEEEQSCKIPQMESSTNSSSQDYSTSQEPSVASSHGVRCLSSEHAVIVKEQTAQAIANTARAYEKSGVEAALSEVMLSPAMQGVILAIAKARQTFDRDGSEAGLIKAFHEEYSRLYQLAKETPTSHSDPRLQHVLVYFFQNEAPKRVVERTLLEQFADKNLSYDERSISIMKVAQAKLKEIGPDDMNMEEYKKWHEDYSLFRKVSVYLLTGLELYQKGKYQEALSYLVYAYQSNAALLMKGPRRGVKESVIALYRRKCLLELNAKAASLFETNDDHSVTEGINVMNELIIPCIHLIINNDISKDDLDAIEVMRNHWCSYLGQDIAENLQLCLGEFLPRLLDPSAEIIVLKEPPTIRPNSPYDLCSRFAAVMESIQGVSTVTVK
In short: as §1

Measured: log2 ratio of Biotin-Ahx-Ub-VS probe labelling

Cc1ccc(C(=O)NCCNC(=O)CCl)cc1
inactive: USP19 -0.26 | USP24 -0.352 | USP25 -0.498 | USP28 -0.493
